In the library only some 4.7% were active in any assay of this set; here they are far more common.
CCHFV vOTU inh: CCHFV vOTU protease inhibitors, primary screen, biochemical, Pep-AMC substrate, fluorescence | Crimean-Congo hemorrhagic fever virus L polyprotein viral ovarian tumor (vOTU) protease … | inhibition, % at 11.5 µM | 0.55% of 370,000 active | AID 651958, 2012; further: 0% = vehicle wells with enzyme and 100% = no enzyme wells
VHR inh abs: VHR1 phosphatase inhibitors, primary screen, biochemical, absorbance, uHTS | recombinant VHR phosphatase, pNPP absorbance | inhibition, % at 13.3 µM | 0.52% of 290,000 active | AID 1654, 2009; in the data active means inhibition above about 50%
SARS 3CLpro inh: SARS-CoV 3CLpro protease inhibitors, primary screen, biochemical, quenched FRET. Replicase polyprotein 1ab (Severe acute respiratory syndrome coronavirus), P0C6X7. recombinant SARS-CoV 3CLpro, quenched FRET peptide cleavage. inhibition, % at 6 µM. 0.14% of 290,000 active. AID 1706, 2009; in the data active means inhibition above about 12%
RecA splice inh: Mtb RecA intein splicing inhibitors, primary screen, biochemical, fluorescence, HTS | cell-free RecA intein splicing | AID 2221, 2009 | 0.75% of 290,000 active | Protein RecA (Mycobacterium tuberculosis (strain ATCC 25618 / H37Rv)), P9WHJ3 | inhibition, % (test concentration not listed); in the data active means inhibition above about 30%;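 further: 0% = vehicle wells and 100% = reference inhibitor control wells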
Target sequence (P9WHJ3 whole entry, looked up, canonical isoform): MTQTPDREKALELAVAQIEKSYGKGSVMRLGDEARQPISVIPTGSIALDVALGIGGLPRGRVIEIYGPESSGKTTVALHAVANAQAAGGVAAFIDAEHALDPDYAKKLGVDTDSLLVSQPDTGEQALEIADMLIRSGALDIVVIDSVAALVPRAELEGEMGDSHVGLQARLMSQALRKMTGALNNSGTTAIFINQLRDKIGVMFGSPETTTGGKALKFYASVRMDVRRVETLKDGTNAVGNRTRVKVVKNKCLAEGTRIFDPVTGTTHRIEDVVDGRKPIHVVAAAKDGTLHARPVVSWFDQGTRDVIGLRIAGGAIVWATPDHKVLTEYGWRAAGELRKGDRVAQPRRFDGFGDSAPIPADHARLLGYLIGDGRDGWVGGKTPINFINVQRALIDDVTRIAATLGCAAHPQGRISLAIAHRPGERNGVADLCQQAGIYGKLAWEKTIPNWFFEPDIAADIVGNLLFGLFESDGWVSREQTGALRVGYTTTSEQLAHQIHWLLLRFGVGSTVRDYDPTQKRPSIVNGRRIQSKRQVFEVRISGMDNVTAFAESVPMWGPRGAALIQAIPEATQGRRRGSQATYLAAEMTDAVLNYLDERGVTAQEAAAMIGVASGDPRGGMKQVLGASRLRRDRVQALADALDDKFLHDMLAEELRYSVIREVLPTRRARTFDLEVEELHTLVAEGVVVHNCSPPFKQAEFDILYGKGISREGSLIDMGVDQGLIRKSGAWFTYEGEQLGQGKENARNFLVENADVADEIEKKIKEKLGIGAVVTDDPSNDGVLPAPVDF
GDH-TPI counter-1: GDH-TPI coupling enzyme inhibitors, primary screen, artefact control for M. tuberculosis FBA inhibitor project, biochemical, absorbance, full deck | 1.2% of 360,000 active | inhibition, % at 4.8 µM | GDH-TPI coupled enzyme counterscreen, NADH absorbance;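 further: 0% = DMSO wells and 100% = wells lacking the enzyme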
FBA Mtb inh: Mtb FBA enzyme inhibitors, primary screen, biochemical, fluorescence, strain H37Rv; purified M. tuberculosis FBA, fluorescence read-out; Fructose-bisphosphate aldolase (Mycobacterium tuberculosis (strain ATCC 25618 / H37Rv)), …; 2.3% of 360,000 active; inhibition, % at 1 µM; in the data active means inhibition above about 27%;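 further: 0% = vehicle and 100% = reference inhibitor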
Mtb FBA confirm: M. tuberculosis aldolase blockers, biochemical, fluorescence, strain H37Rv, confirmation; 78% of 5,600 active; inhibition, % at 1 µM; shares compounds with FBA Mtb inh; purified M. tuberculosis FBA, fluorescence read-out; in the data active means inhibition above about 27%;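 further: 0% = vehicle wells and 100% = reference inhibitor wells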
GDH-TPI counter-2: GDH-TPI coupling enzyme inhibitors, artefact control for M. tuberculosis FBA inhibitor project, biochemical, fluorescence, high throughput; shares compounds with FBA Mtb inh; GDH-TPI coupled enzyme counterscreen; inhibition, % at 1 µM; 81% of 5,600 active; AID 652141, 2013; in the data active means inhibition above about 10%
GDH-TPI dose: GDH-TPI coupling enzyme inhibitors, dose response, artefact control for M. tuberculosis FBA inhibitor project, biochemical, fluorescence, IC50 | shares compounds with FBA Mtb inh | GDH-TPI coupled enzyme assay, artifact counterscreen | IC50, µM | 79% of 170 active | AID 652145, 2013; call rule not given here
* marks the source's active call; other numbers are inactive results; x = no result shown; + = active, no number. Unless noted, no stated cut-off is given here; in the data, active means inhibition above about 30%; inactive means the rest.

SMILES	CCHFV vOTU inh	VHR inh abs	SARS 3CLpro inh	RecA splice inh	GDH-TPI counter-1	FBA Mtb inh	Mtb FBA confirm	GDH-TPI counter-2	others
Cc1c(CC(=O)NCCC(C)C)c(=O)oc2cc3c(cc12)CCC(C)(C)O3	-27.1	-20.5	4.3	-1.5	6.4	41.7*	90.3*	70.8*
CSc1ccc(/C=C/C(=O)OCC(=O)NC2CCCC2)cc1	-60.8	x	x	x	41.1*	61.3*	+	+
O=C(OCC(=O)N1CCOCC1)c1ccccc1O	2.8	21.4	-4.5	-1.0	-5.2	0.5	x	x
O=C(Nc1ccc(S(=O)(=O)Nc2ncccn2)cc1)c1cccc([N+](=O)[O-])c1	-3.1	x	x	x	5.4	-0.8	x	x
COc1ccc(CNC(=O)COc2cc3c(c4oc(=O)cc(C)c24)CCC(C)(C)O3)cc1	-25.4	1.0	5.9	-2.0	21.6	43.3*	+	170.9*
O=C1C=C(c2ccc(CO)cc2)C[C@@H](c2ccc3c(c2)OCO3)C1	10.4	x	x	x	4.5	-0.1	x	x
CCCCCn1c(NC(=O)c2ccco2)c(C(=O)OCC)c2nc3ccccc3nc21	x	15.3	-0.5	-77.4	17.0	54.2*	134.2*	100.3*
Cc1ccc(CCNC(=O)C2CCCN(S(=O)(=O)c3c(C)noc3C)C2)cc1 (configuration not stated)	0.1	10.7	0.4	x	6.9	2.7	x	x
Cc1ccc(/C=[N+](/C)[O-])cc1	3.0	23.8	0.5	0.0	-0.6	0.8	x	x
CC(C)(C)n1nnnc1C(c1ccccc1)N1CCN(c2ncccc2C(F)(F)F)CC1 (configuration not stated)	9.6	x	x	x	x	x	x	x
CC(C)(C)S(=O)N1C[C@@H]2CC(=O)C(c3ccccc3)=C2[C@H]1CCO (some centres not stated)	3.3	x	x	x	x	x	x	x
Cc1ccn2cc(-c3cccc([N+](=O)[O-])c3)nc2c1	-2.9	12.1	-2.5	-1.8	13.4	0.3	x	x
COc1ccc(C(=O)N/C(=C\c2cccc3ccccc23)C(=O)N2CCN(C)CC2)cc1OC	-8.5	5.6	-0.2	-2.2	0.6	-1.4	x	x
CCC(=O)Nc1cccc(-c2nc3ccccc3o2)c1	-4.7	1.8	1.9	1.1	0.0	10.7	x	x
Cn1c(=O)c2cc(NC(=S)NC3CCCCC3)ccc2n1-c1ccccc1	4.8	x	x	x	1.3	42.0*	76.3*	81.0*
COc1ccc(Oc2coc3cc(OC(=O)/C=C/c4ccccc4)ccc3c2=O)cc1	-10.9	12.6	6.4	0.9	-3.6	0.7	x	x
COc1ccc([C@@]2(C(C)C)ON(c3ccccc3C(F)(F)F)C2=O)cc1	13.7	x	x	x	-2.8	0.5	x	x
O=C(CCCN1C(=O)S/C(=C/C=C/c2ccccc2)C1=O)Nc1ccc(C(=O)O)cc1	-2.9	-3.0	2.0	19.7	20.7	4.2	x	x
CC(C)(C)C(=O)Nc1ccc2oc(-c3cc(F)c(F)cc3Cl)nc2c1	-14.4	22.8	2.4	1.6	19.4	52.6*	70.2*	47.4*
Cc1c(O)cnc2nn(-c3ccccc3)c(=N)n12	-48.9	x	x	x	x	90.9*	81.2*	52.0*
Cc1ccc(-c2cnc(-c3ccccc3C(=O)O)o2)cc1	0.7	16.6	-6.1	2.4	0.0	70.4*	10.7	-2.6	GDH-TPI dose=1.63*
CCCCNc1c(-c2ccc(SC(C)CC)cc2)nc2ccccn12 (configuration not stated)	-23.8	x	x	-40.9	13.2	56.9*	82.8*	71.7*
O=C(NCCO)/C(=C\c1cccs1)NC(=O)c1cccs1	8.5	2.6	-4.7	-0.7	15.5	-3.6	x	x
CCOC(=O)N1CCN(C(=O)c2cn(CCOC)c(=O)c3c2c2ccccc2n3C)CC1	-47.1	17.9	-4.7	-1.6	17.7	42.7*	+	+
CC(C)(CNC(=O)c1cc(-c2ccc(Cl)s2)nc2ccccc12)N1CCOCC1	-13.3	x	x	-1.8	19.3	62.1*	11.9	8.6	GDH-TPI dose=2.85*
SMILES	CCHFV vOTU inh	VHR inh abs	SARS 3CLpro inh	RecA splice inh	GDH-TPI counter-1	FBA Mtb inh	Mtb FBA confirm	GDH-TPI counter-2	others
Cc1cc(OCc2nn[nH]n2)c2c(C)c(Cc3ccccc3)c(=O)oc2c1	-36.2	1.0	-4.6	5.5	3.4	104.8*	66.1*	58.2*
CC1(C)CC(=O)C2=C(C1)c1c(ccc3ccccc13)NC2c1ccc(Br)o1 (configuration not stated)	4.8	15.2	3.7	-1.2	15.9	31.5*	173.7*	148.4*
CCN1CCCC1CNC(=O)c1cc2cc(F)ccc2[nH]1 (configuration not stated)	1.5	19.7	5.7	-1.0	-0.7	30.0*	+	+
Cc1ccc(C(O)c2ncc(-c3ccccc3Cl)[nH]2)cc1 (configuration not stated)	-8.5	x	x	x	2.2	3.0	x	x
Cc1ccc(NC(=O)CCCCCN2C(=O)[C@@H]3Cc4ccccc4CN3C2=O)cc1	16.6	-1.9	-4.1	4.2	5.9	53.3*	-4.8	-6.5
CCOC(=O)c1cnc2cc3c(cn2c1=O)CCCC3	-67.6	39.6	1.3	-1.5	12.4	93.8*	+	+
C[n+]1ccccc1/C=C/c1ccc(C#N)cc1	10.1	-11.8	-1.6	-0.3	19.5	0.8	x	x
Cn1c(=O)[nH]c2c(nc(-c3ccc(Cl)cc3)n2C)c1=O	-8.5	5.9	2.9	-0.9	-4.0	28.4*	3.4	0.9
CCOC(=O)C(=O)N(C)c1c(CC)nc2c(OCc3ccc(OC(F)F)cc3)cccn12	12.4	x	x	x	0.4	1.2	x	x
CC(=O)Nc1nc(CC(C)C)cc(-c2ccco2)c1C#N	-16.8	3.6	2.9	0.1	-3.0	49.6*	177.2*	146.0*
Cc1ccc(-c2cc(C(F)F)nc(S(C)(=O)=O)n2)cc1	13.3	8.6	1.4	46.4*	19.8	34.0*	111.6*	85.7*

Screens: PubChem, several laboratories
